# In PubChem BioAssay (NCATS):
# Values joined by “and” are separate entries in the source; they are usually repeats but may differ in a detail not shown here. Identical values can stand only once. Results filed as inconclusive are left out. A call without a number means that no potency is given here. Unmarked numbers belong to inactive results. Active and inactive are the calls of the source. Unless noted, calls come from the whole dose curve; as a rule, active = well fitted curve in the direction sought with a large enough effect; inconclusive = small, poorly fitted or top-dose-only effect, or another doubt; inactive = no such curve, though single readings can be large; an effect the other way counts as inactive or inconclusive.
# What was measured:
# [1] = target: Cellular tumor antigen p53 (Homo sapiens) (UniProt P04637); assay: Primary qHTS for small molecule compounds that upregulate eGFP-tagged delta133p53alpha (in C-terminal) cells. (AID 2060324); note: potency is the fitted concentration of half-maximal effect
# Cellular tumor antigen p53 (Homo sapiens), sequence (P04637 whole entry, looked up): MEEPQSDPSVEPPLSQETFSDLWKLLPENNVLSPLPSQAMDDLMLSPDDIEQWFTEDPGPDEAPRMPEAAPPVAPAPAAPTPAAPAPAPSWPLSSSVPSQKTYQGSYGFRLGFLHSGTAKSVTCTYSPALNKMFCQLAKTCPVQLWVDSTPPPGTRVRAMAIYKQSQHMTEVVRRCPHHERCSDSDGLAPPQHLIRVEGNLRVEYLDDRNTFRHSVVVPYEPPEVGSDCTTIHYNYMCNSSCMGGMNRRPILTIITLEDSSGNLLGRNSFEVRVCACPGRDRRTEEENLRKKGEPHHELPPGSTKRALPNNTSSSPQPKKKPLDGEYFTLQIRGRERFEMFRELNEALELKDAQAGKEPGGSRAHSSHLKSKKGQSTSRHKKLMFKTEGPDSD
# Method in brief: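 Concentration-response screen: compounds titrated onto pre-induced NCI-H358 D133p53a-eGFP cells, incubated one day, fixed with 3.5% PFA. Per-cell GFP peak intensity was gated, then normalized against intraplate controls.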
# [2] = target: Aldehyde dehydrogenase, mitochondrial (Homo sapiens) (UniProt P05091); assay: qHTS for Inhibitors of the Aldehyde Dehydrogenase Family (ALDH2) Validation screens (AID 2061302; active = well fitted inhibition curve with a large enough effect; title and protocol of this record describe different tests; note: potency is the fitted concentration of half-maximal effect)
# [3] = target: Retinaldehyde dehydrogenase 3 (Homo sapiens) (UniProt P47895); assay: qHTS for Inhibitors of the Aldehyde Dehydrogenase Family (ALDH1A3) Validation screen (AID 2061312); note: nearly all actives have a fitted effect of over 45% in size
# [4] = target: Aldehyde dehydrogenase, mitochondrial (Homo sapiens) (UniProt P05091); assay: qHTS for Inhibitors of the Aldehyde Dehydrogenase Family (ALDH2) Primary screen (AID 2061308); note: nearly all actives have a fitted effect of over 55% in size; note: potency is the fitted concentration of half-maximal effect
# [5] = target: Retinaldehyde dehydrogenase 3 (Homo sapiens) (UniProt P47895); assay: qHTS for Inhibitors of the Aldehyde Dehydrogenase Family (ALDH1A3) Primary screen (AID 2061315)
# [6] = BET inhibitor-based combinations targeting novel dependencies in MECOM-rearranged (r) AML: SET-2 cell line (AID 2202231); details: SET-2 AML cells viability, CellTiter-Glo luminescence, 48 h; viability: active compounds read low, concentration not given here; note: nearly all actives have a fitted effect of over 35% in size; note: potency is the fitted concentration of half-maximal effect
# Method in brief: (§1)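 500 cells/well; 11-pt dose curve; 48 h, standard incubator; CellTiter-Glo luminescence after 15 min RT; DMSO/empty-well normalization; AUC plus Z-AUC (mean-centered within each line).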
# [7] = BET inhibitor-based combinations targeting novel dependencies in MECOM-rearranged (r) AML: OCI-AML3 cell line (AID 2202232); details: Potency: OCI-AML3 viability; note: nearly all actives have a fitted effect of over 35% in size; note: potency is the fitted concentration of half-maximal effect
# Method in brief: as §1
# [8] = BET inhibitor-based combinations targeting novel dependencies in MECOM-rearranged (r) AML: HNT-34 cell line (AID 2202234); note: nearly all actives have a fitted effect of over 35% in size; note: potency is the fitted concentration of half-maximal effect
# Method in brief: (§2)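 Cells were plated at 500 per well and exposed to each drug across an 11-point dose range for 48 hr at standard incubator conditions. Viability was read by CellTiter-Glo luminescence, and activity was expressed as AUC and per-cell-line Z-transformed AUC.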
# [9] = BET inhibitor-based combinations targeting novel dependencies in MECOM-rearranged (r) AML: UCSD-AML1 cell line (AID 2202235); note: nearly all actives have a fitted effect of over 40% in size; note: potency is the fitted concentration of half-maximal effect
# Method in brief: as §2
# [10] = BET inhibitor-based combinations targeting novel dependencies in MECOM-rearranged (r) AML: AML-191 cell line (AID 2202236; note: nearly all actives have a fitted effect of over 35% in size; note: potency is the fitted concentration of half-maximal effect)
# Method in brief: as §1
# [11] = BET inhibitor-based combinations targeting novel dependencies in MECOM-rearranged (r) AML: AML-194 cell line (AID 2202237; note: nearly all actives have a fitted effect of over 40% in size; note: potency is the fitted concentration of half-maximal effect)
# Method in brief: as §1
# [12] = target: Aldehyde dehydrogenase, mitochondrial (Homo sapiens) (UniProt P05091); assay: qHTS for Inhibitors of the Aldehyde Dehydrogenase Family (ALDH2) Confirmatory screens (AID 2061303; active = well fitted inhibition curve with a large enough effect; title and protocol of this record describe different tests; note: nearly all actives have a fitted effect of over 45% in size; note: potency is the fitted concentration of half-maximal effect)
# [13] = qHTS for Inhibitors of the Aldehyde Dehydrogenase Family (ALDH1A2, ALDH1A3, ALDH2, ALDH3A1) (AID 2061307); note: nearly all actives have a fitted effect of over 50% in size; for potency: test system not described further here; potency is the fitted concentration of half-maximal effect
# [14] = target: Retinaldehyde dehydrogenase 3 (Homo sapiens) (UniProt P47895); assay: qHTS for Inhibitors of the Aldehyde Dehydrogenase Family (ALDH1A3) Confirmatory screens (AID 2061311); note: nearly all actives have a fitted effect of over 60% in size; note: potency is the fitted concentration of half-maximal effect
# [15] = target: Aldehyde dehydrogenase 1A1 (Homo sapiens) (UniProt P00352); assay: qHTS for Inhibitors of the Aldehyde Dehydrogenase Family (ALDH1A1) Confirmatory screens (AID 2061316); note: nearly all actives have a fitted effect of over 65% in size; note: potency is the fitted concentration of half-maximal effect
# [16] = BET inhibitor-based combinations targeting novel dependencies in MECOM-rearranged (r) AML: MV-4-11 cell line (AID 2202233); note: nearly all actives have a fitted effect of over 45% in size; note: potency is the fitted concentration of half-maximal effect
# Method in brief: as §2
# [17] = target: Retinal dehydrogenase 2 (Homo sapiens) (UniProt O94788); assay: qHTS for Inhibitors of the Aldehyde Dehydrogenase Family (ALDH1A2) Confirmation screens (AID 2061314); note: nearly all actives have a fitted effect of over 65% in size; note: potency is the fitted concentration of half-maximal effect
structure (smiles),measurement,setting,value
c1ccc(-c2ccccn2)nc1,Potency,[1],inactive
same,Potency,[2],inactive
same,Potency,[3],inactive
Nc1ccc2c3c(cccc13)C(=O)NC2=O,Potency,[1],30.1 µM (active)
same,Potency,[2],inactive
same,Potency,[3],inactive
CC(C)(C)c1ccc(S(=O)(=O)/C=C/C#N)cc1,Potency,[1],26.9 µM (active)
same,Potency,[2],1.26 µM (active) and 708 nM (active)
CN(C)CC[C@@H](c1ccc(Cl)cc1)c1ccccn1,Potency,[1],inactive
same,Potency,[2],inactive
same,Potency,[3],inactive
CC(C)NCC(O)COc1ccc(CC(N)=O)cc1 (centres undefined),Potency,[1],inactive
same,Potency,[2],inactive
same,Potency,[3],inactive
N=c1ccn2c(n1)O[C@H]1[C@H](O)[C@@H](CO)O[C@H]12,Potency,[1],inactive
same,Potency,[2],inactive
same,Potency,[3],inactive
Cc1cc(C(C)(C)C)c(O)c(C)c1CC1=NCCN1,Potency,[1],inactive
same,Potency,[2],inactive
same,Potency,[4],inactive
same,Potency,[3],inactive
same,Potency,[5],inactive
same,viability,[6],118%
same,Potency,[7],inactive
same,Potency,[8],inactive
same,Potency,[9],inactive
same,Potency,[10],inactive
same,Potency,[11],inactive
Cc1ccccc1/C=C/C1=NCCN1,Potency,[1],inactive
same,Potency,[2],inactive
same,Potency,[3],inactive
NCC(O)C1CCCCCCC1 (centres undefined),Potency,[1],inactive
same,Potency,[2],inactive
same,Potency,[3],inactive
CCCCCC(O)CCCC(=O)O (centres undefined),Potency,[1],inactive
same,Potency,[2],inactive
same,Potency,[3],inactive
N[C@H](C(=O)O)[C@H](O)C(=O)O,Potency,[1],inactive
same,Potency,[2],inactive
same,Potency,[12],inactive
same,Potency,[13],inactive
same,Potency,[14],inactive
same,Potency,[15],inactive
Fc1cccc(/C=N/N=C/c2cccc(F)c2)c1,Potency,[1],inactive
same,Potency,[2],inactive
same,Potency,[3],inactive
CC[C@@]1(O)C(=O)OCc2c1cc1n(c2=O)Cc2cc3c(CN(C)C)c(O)ccc3nc2-1,Potency,[1],6.75 µM (active)
same,Potency,[2],inactive
same,Potency,[5],inactive
same,Potency,[6],0.0372 µM (active)
same,Potency,[7],0.0186 µM (active)
same,Potency,[16],0.0118 µM (active)
same,Potency,[9],0.0166 µM (active)
same,Potency,[10],0.0209 µM (active)
O=c1cc(-c2ccccc2F)[nH]c2cc3c(cc12)OCO3,Potency,[1],inactive
same,Potency,[3],inactive
CC(C)(C)OC(=O)N1CCN(c2ccc(NCc3ccc(-c4ccc(C#N)cc4)o3)cc2)CC1,Potency,[2],282 nM (active)
same,Potency,[12],79.4 nM (active)
same,Potency,[13],4.47 µM (active)
same,Potency,[4],inactive
same,Potency,[14],15.8 µM (active)
same,Potency,[17],7.94 µM (active)
same,Potency,[5],inactive
Cn1cnc([N+](=O)[O-])c1Sc1ncnc2nc[nH]c12,Potency,[1],inactive
same,Potency,[2],inactive
same,Potency,[3],inactive
same,Potency,[6],1.66 µM (active)
same,Potency,[9],inactive
same,Potency,[11],468 nM (active)
CCN(CC)CCn1c(=O)c(Cc2ccc(OC)cc2)nc2ccccc21,Potency,[1],inactive
same,Potency,[2],inactive
same,viability,[6],107%
same,Potency,[7],inactive
same,Potency,[16],inactive
same,Potency,[8],inactive
same,Potency,[9],inactive
same,Potency,[10],inactive
same,Potency,[11],inactive
N#Cc1ccc(-c2ccc(CNc3ccc(N4CCC(C#N)CC4)cc3)o2)cc1,Potency,[2],631 nM (active)
same,Potency,[12],100 nM (active)
same,Potency,[13],1.27 µM (active)
same,Potency,[4],100 nM (active)
same,Potency,[14],7.94 µM (active)
same,Potency,[5],inactive
same,Potency,[15],5.04 µM (active)
O=C(N[C@@H](Cc1ccccc1)C(=O)CCl)OCc1ccccc1,Potency,[1],12 µM (active)
same,Potency,[14],11.2 µM (active)
same,Potency,[3],inactive
same,Potency,[17],0.798 µM (active)
same,Potency,[15],0.318 µM (active)
NS(=O)(=O)c1cc2c(cc1Cl)NCNS2(=O)=O,Potency,[1],inactive
same,Potency,[2],inactive
same,Potency,[3],inactive
same,Potency,[7],inactive
same,Potency,[16],inactive
same,Potency,[8],inactive
same,Potency,[9],inactive
same,Potency,[10],inactive
same,Potency,[11],inactive
CCN(CC)CCNC(=O)c1ccc(N)cc1,Potency,[2],inactive
same,Potency,[12],inactive
same,Potency,[13],inactive
same,Potency,[14],inactive
same,Potency,[3],inactive
same,Potency,[17],inactive
same,Potency,[5],inactive
same,Potency,[15],inactive
CC(C)(C)OC(=O)N1CCN(c2ncc(NCc3ccc(-c4ccc(C#N)cc4)o3)cn2)CC1,Potency,[2],224 nM (active)
same,Potency,[12],100 nM (active)
same,Potency,[13],0.283 µM (active)
same,Potency,[4],100 nM (active)
same,Potency,[14],25.1 µM (active)
same,Potency,[17],12.6 µM (active)
same,Potency,[5],inactive
N#CC(C#N)=C(N)/C(C#N)=C/c1ccc(O)cc1,Potency,[1],inactive
same,Potency,[2],inactive
same,Potency,[3],inactive
O=c1c(-c2ccc(O[C@@H]3O[C@H](CO)[C@@H](O)[C@H](O)[C@H]3O)cc2)coc2cc(O)cc(O)c12,Potency,[2],inactive
CCCNCC(O)COc1ccccc1C(=O)CCc1ccccc1 (centres undefined),Potency,[1],inactive
same,Potency,[2],inactive
same,Potency,[3],inactive
same,viability,[6],84.2%
CC(C)NCC(O)c1ccc(O)c(O)c1 (centres undefined),Potency,[2],inactive
same,Potency,[12],inactive
same,Potency,[13],inactive
same,Potency,[14],inactive
same,Potency,[3],inactive
same,Potency,[17],inactive
same,Potency,[15],inactive
same,viability,[6],106%
same,Potency,[7],inactive
same,Potency,[16],inactive
same,Potency,[8],inactive
same,Potency,[9],inactive
same,Potency,[10],inactive
same,Potency,[11],inactive
CCN1/C(=C/C(C)=O)Sc2ccc(OC)cc21,Potency,[1],inactive
same,Potency,[2],inactive
same,Potency,[3],inactive
same,viability,[6],93.6%
same,Potency,[8],18.6 µM (active)
same,Potency,[10],8.33 µM (active)
COc1cc2nc(N(C)CCCNC(=O)C3CCCO3)nc(N)c2cc1OC (centres undefined),Potency,[2],inactive
COc1ccc(Cc2nccc3cc(OC)c(OC)cc23)cc1OC,Potency,[1],inactive
same,Potency,[6],11.8 µM (active)
same,Potency,[7],8.33 µM (active)
same,Potency,[16],18.6 µM (active)
same,Potency,[8],5.9 µM (active)
same,Potency,[9],8.33 µM (active)
